PubChem BioAssay (NCATS)
Inconclusive results are not listed. Calls of active or inactive are those of the source. Calls follow the shape of the dose curve; as a rule, active = well fitted inhibition curve with a large enough effect; inconclusive = small, poorly fitted or top-dose-only effect; inactive = flat fitted curve, though single readings scatter.

Experiments:
Test in all cases: Cytotoxic Profiling of Annotated Libraries Using Quantitative High-Throughput Screening (AID 1296008); also: nearly all actives have a fitted effect of over 60% in size
Conditions in all cases: Five cell lines viability, CellTiter-Glo ATP luminescence, 48-72 h; max response: active compounds read low
CRL-7250 = system: CRL-7250
Procedure, shortened: (§1)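 Cells exposed to compounds for 48 or 72 hr at 37 degrees Celsius. Viability read as ATP-coupled luminescence with CellTiter-Glo after 10 min at room temperature.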

HEK293 = system: HEK293
Procedure, shortened: as §1

HaCat = system: HaCat
Procedure, shortened: as §1

KB-3-1 = system: KB-3-1
Procedure, shortened: as §1

NIH3T3 = system: NIH3T3
Procedure, shortened: as §1
% is scaled to controls: 0 for no effect and ±100 for the full control effect; potency is read from the fitted curve at half-maximal effect.

C[C@H]1O[C@@H](O[C@H]2CC[C@@]3(C)C(CC[C@]4(C)C3CC=C3C5CC(C)(C)CC[C@]5(C(=O)O)CC[C@]34C(=O)O)C2(C)C)[C@H](O)[C@@H](O)[C@@H]1O (stereo not given in full)
inactive: outcome (CRL-7250) | max response (HEK293) -5.54% | max response (HaCat) -21.6% | max response (KB-3-1) 4.81% | max response (NIH3T3) 3.7%

Cc1ccccc1C#Cc1ccc(CCC(=O)O)cc1
inactive: max response (CRL-7250) -3.17% | max response (HEK293) -13.9% | max response (HaCat) -15.6% | max response (KB-3-1) -11.6% | max response (NIH3T3) -10.2%

C=C1CC[C@@H]2[C@@](C)(CO[C@@H]3O[C@H](CO)C(O)[C@H](O)C3O)[C@H](O)CC[C@@]2(C)[C@@H]1CC/C(C)=C/CO (stereo not given in full)
inactive: outcome (CRL-7250) | max response (HEK293) 1.32% | max response (HaCat) -3.82% | outcome (KB-3-1) | max response (NIH3T3) -10.1%

O=C1NC2CCc3nc4ccccc4c(=O)n3C2=Nc2ccccc21 (stereo not given)
inactive: max response (CRL-7250) 2.4% | max response (HEK293) -3.35% | max response (HaCat) 3.54% | outcome (KB-3-1) | max response (NIH3T3) 4.44%

COC(=O)C1=CO[C@@H](O[C@@H]2O[C@H](CO[C@@H]3O[C@H](COC(=O)/C=C/c4cc(OC)c(O)c(OC)c4)[C@@H](O)[C@H](O)[C@H]3O)[C@@H](O)[C@H](O)[C@H]2O)[C@@H]2C(CO)=CC[C@H]12
inactive: max response (CRL-7250) -3.63% | max response (HEK293) 0.174% | max response (HaCat) 4.35% | outcome (KB-3-1) | max response (NIH3T3) -2.41%

CN[C@H](C(=O)N[C@H](C(=O)N(C)[C@H](/C=C(\C)C(=O)O)C(C)C)C(C)(C)C)C(C)(C)c1ccccc1
active: Potency (CRL-7250) 5.2 nM | Potency (HEK293) 7.3 nM | Potency (KB-3-1) 4.6 nM
inactive: max response (HaCat) -1.54% | max response (NIH3T3) -50.4%

CC1CCC2(C=O)C(CO)=CCCC2C1(C)CC(=O)O (stereo not given)
inactive: max response (CRL-7250) 1.72% | max response (HEK293) -8.27% | max response (HaCat) -1.16% | max response (KB-3-1) 2.85% | max response (NIH3T3) -21.3%

Nc1ncnc2c1nc(N)n2[C@@H]1O[C@H](CO)[C@@H](O)[C@H]1O
active: Potency (CRL-7250) 2590 nM | Potency (HEK293) 1640 nM | Potency (HaCat) 580 nM | Potency (KB-3-1) 4610 nM | Potency (NIH3T3) 4110 nM

C/C=C(\C)C(=O)O[C@@H]1CC2[C@@H](CC=C3C[C@@H](O[C@H]4C[C@H](OC)[C@H](O[C@H]5C[C@H](OC)[C@H](O[C@@H]6O[C@H](C)[C@@H](O[C@H]7C[C@H](OC)[C@H](O[C@@H]8O[C@H](CO)[C@@H](O)[C@H](O)[C@H]8O)[C@@H](C)O7)[C@H](OC)[C@H]6O)[C@@H](C)O5)[C@@H](C)O4)CC[C@@]32C)[C@@]2(O)CC[C@H](C(C)=O)[C@@]12C (stereo not given in full)
inactive: max response (CRL-7250) 3.18% | max response (HEK293) -3.44% | max response (HaCat) -4.54% | max response (KB-3-1) 8.46% | max response (NIH3T3) -3.87%

NC1CCCCN(c2c(F)cc3c(=O)c(C(=O)O)cn(C4CC4)c3c2Cl)C1 (stereo not given)
inactive: max response (CRL-7250) 3.42% | max response (HEK293) -12.1% | max response (HaCat) 0.186% | max response (KB-3-1) -4.74% | max response (NIH3T3) 1.34%

CC(C)(C)NS(=O)(=O)c1cncc(-c2cc(F)c3nc(N)nn3c2)c1
inactive: outcome (CRL-7250) | max response (HEK293) -1.27% | max response (HaCat) -25.2% | outcome (KB-3-1) | max response (NIH3T3) 3.5%

Cc1ccc(-c2ccc3ncc4c(c3n2)n(C2CCN(C(=O)[C@H](C)O)CC2)c(=O)n4C)cn1
active: Potency (CRL-7250) 146 nM | Potency (HEK293) 82 nM | Potency (HaCat) 1460 nM | Potency (KB-3-1) 116 nM | Potency (NIH3T3) 231 nM

C=CC[C@]12C[C@@H](OC)C(=O)C(OC)=C1O[C@@H](c1cc(OC)c3c(c1)OCO3)[C@@H]2C
inactive: max response (CRL-7250) 4.3% | max response (HEK293) -8.3% | max response (HaCat) -13.8% | max response (KB-3-1) -1.19% | max response (NIH3T3) -4.29%

CC1=CCC2C(C)(C)CCC[C@]2(C)[C@@]12CC[C@](C)(CC(=O)O)O2 (stereo not given in full)
inactive: max response (CRL-7250) -19.8% | max response (HEK293) -11.7% | max response (HaCat) -3.64% | max response (KB-3-1) -6.84% | max response (NIH3T3) -1.28%

COC(=O)CC(O)C1OC(c2ccccc2)C(O)C1O (stereo not given)
inactive: max response (CRL-7250) -3.81% | max response (HEK293) 2.88% | max response (HaCat) -28.3% | max response (KB-3-1) 2.62% | max response (NIH3T3) -5.26%

CC(=O)N[C@H]1[C@H](O[C@H]2CC[C@@]3(C)C(CC[C@]4(C)C3CC=C3[C@@H]5CC(C)(C)CC[C@]5(C(=O)OC5OCC(O)C(O)C5O)CC[C@]34C)C2(C)C)O[C@H](COC2OC(C)C(O)C(OC3OC(C)C(O)C(O)C3O)C2O)[C@@H](O)[C@@H]1O (stereo not given in full)
inactive: max response (CRL-7250) -6.06% | max response (HEK293) -2.57% | max response (HaCat) 2.89% | outcome (KB-3-1) | max response (NIH3T3) 3.74%

O=C(c1ccc2nccnc2c1)N1CCCCC1
inactive: max response (CRL-7250) -4.12% | max response (HEK293) -81.1% | max response (HaCat) -44.6% | outcome (KB-3-1) | max response (NIH3T3) -40.7%

CC(=O)OC1C[C@]2(C)C(O)CC(C)=C[C@H](OC(=O)c3ccc(O)cc3)C2[C@]1(O)C(C)C (stereo not given in full)
inactive: max response (CRL-7250) 1.7% | max response (HEK293) -3.03% | max response (HaCat) -0.241% | max response (KB-3-1) 4.36% | max response (NIH3T3) 3.62%

Fc1ccc2nc(CCC#Cc3ccccn3)cn2c1
inactive: max response (CRL-7250) -4.35% | max response (HEK293) -6.15% | max response (HaCat) -2.5% | max response (KB-3-1) -13.9% | max response (NIH3T3) -0.863%

CC(=O)O[C@H]1CC[C@H](C)[C@@]2(C)[C@H](OC(C)=O)c3c(C)coc3C(=O)[C@H]12
inactive: max response (CRL-7250) -18.1% | max response (HEK293) -27.7% | max response (HaCat) 2.83% | max response (KB-3-1) 6.49% | max response (NIH3T3) -5.72%

O=C(CCCCN1CCOCC1)Nc1ccc(-c2cccnc2)cc1
inactive: max response (CRL-7250) -12% | max response (HEK293) 0.956% | max response (HaCat) -1.44% | max response (KB-3-1) 3.7% | max response (NIH3T3) 4.47%

COc1ccc(/C=C\C(=O)O)c(O[C@@H]2O[C@H](CO)[C@@H](O)[C@H](O)[C@H]2O)c1
inactive: outcome (CRL-7250) | max response (HEK293) -0.642% | max response (HaCat) -1.35% | outcome (KB-3-1) | max response (NIH3T3) 0.681%

CCOC(=O)C(CCc1ccccc1)NC(C)C(=O)N1C(=O)N(C)CC1C(=O)O (stereo not given)
inactive: max response (CRL-7250) 3.58% | max response (HEK293) -4.81% | max response (HaCat) -19.4% | outcome (KB-3-1) | max response (NIH3T3) 1.45%

O=C(CSc1nc2c(c(=O)n1-c1ccccc1)SCC2)Nc1ccc(-c2ccccc2)cn1
active: Potency (CRL-7250) 231 nM | Potency (HEK293) 41.1 nM | Potency (KB-3-1) 46.1 nM | Potency (NIH3T3) 58 nM
inactive: max response (HaCat) -7.15%

O=C1OCC(c2ccccc2)=C1Cc1ccccc1
inactive: max response (CRL-7250) -11.2% | max response (HEK293) 0.652% | max response (HaCat) -5.17% | max response (KB-3-1) -0.0133% | max response (NIH3T3) -8.21%

O=C(OCC1=CC(O)C2C=CO[C@@H](O[C@@H]3O[C@H](CO)[C@@H](O)[C@H](O)[C@H]3O)C12)c1ccccc1 (stereo not given in full)
inactive: max response (CRL-7250) -3.02% | max response (HEK293) -4.16% | max response (HaCat) 1.81% | max response (KB-3-1) 2.99% | max response (NIH3T3) 1.21%

N#Cc1cnc2cnc(NCc3cccnc3)cc2c1Nc1ccc(F)c(Cl)c1
inactive: max response (KB-3-1) -15.8% | max response (NIH3T3) -8.77%
active: Potency (CRL-7250) 5170 nM | Potency (HEK293) 3660 nM | Potency (HaCat) 20600 nM

COc1cc(C)c(C(=O)O[C@H]2[C@@H](OC(C)=O)[C@H](n3ccc(=O)[nH]c3=O)O[C@@H]2CO)c(OC)c1
inactive: max response (CRL-7250) -2.01% | max response (HEK293) -0.552% | max response (HaCat) -9.32% | max response (KB-3-1) 0.943% | max response (NIH3T3) -14.4%

CCOC(=O)C(CCc1ccccc1)NC1CSC(c2cccs2)CN(CC(=O)O)C1=O (stereo not given)
inactive: max response (CRL-7250) 2.02% | max response (HEK293) -2.54% | max response (HaCat) 1.02% | outcome (KB-3-1) | max response (NIH3T3) -0.887%

C[C@@H]1C(=O)OC[C@H]2C(C(=O)O)=C[C@@H]3CC(C)(C)C[C@]312
inactive: outcome (CRL-7250) | max response (HEK293) 4.25% | max response (HaCat) 3.35% | max response (KB-3-1) 5.81% | max response (NIH3T3) 4.19%

OC[C@H]1O[C@@H](OCCc2ccccc2)[C@H](O[C@@H]2OC[C@](O)(CO)[C@H]2O)[C@@H](O)[C@@H]1O
inactive: max response (CRL-7250) -6.82% | max response (HEK293) -11.4% | max response (HaCat) 0.135% | outcome (KB-3-1) | max response (NIH3T3) 1.81%

CC1(C)CC[C@]2(C(=O)O)[C@H](O)C[C@]3(C)C(=CCC4[C@@]5(C)CC[C@H](O[C@@H]6O[C@H](CO[C@@H]7OC[C@H](O)[C@H](O)[C@H]7O[C@@H]7OC[C@@H](O)[C@H](O)[C@H]7O)[C@@H](O)[C@H](O)[C@H]6O[C@@H]6O[C@H](CO)[C@@H](O)[C@H](O)[C@H]6O)C(C)(C)C5CC[C@]43C)[C@@H]2C1 (stereo not given in full)
inactive: max response (CRL-7250) -10.1% | max response (HEK293) -1.49% | max response (HaCat) -11.7% | max response (KB-3-1) 4.84% | max response (NIH3T3) -6.3%

CC12CCC3c4ccc(O)cc4CCC3C1CC(OC1OC(C(=O)O)C(O)C(O)C1O)C2O (stereo not given)
inactive: max response (CRL-7250) -23.2% | max response (HEK293) 4.04% | max response (HaCat) -15% | outcome (KB-3-1) | max response (NIH3T3) 4.17%

COc1ccccc1Oc1ccc(N(Cc2cccnc2)S(=O)(=O)CC(F)(F)F)cc1
inactive: max response (CRL-7250) -7.01% | max response (HEK293) 4.88% | max response (HaCat) 0.0707% | max response (KB-3-1) -5.75% | max response (NIH3T3) -1.58%

CC(/C=C/C1=CC2=CC(=O)C(C)(O)C(O)C2=CO1)=C\C(C)CCO (stereo not given)
inactive: max response (CRL-7250) -1.14% | max response (HEK293) -3.02% | max response (HaCat) -24.3% | max response (KB-3-1) 4.06% | max response (NIH3T3) 0.418%

CC(C)=CCC(O)/C(C)=C/CO[C@@H]1O[C@H](CO)[C@@H](O)[C@H](O)[C@H]1O (stereo not given in full)
inactive: outcome (CRL-7250) | max response (HEK293) -0.719% | max response (HaCat) -6.63% | outcome (KB-3-1) | max response (NIH3T3) 0.203%

COc1ccc(N2CCOCC2)c2sc(NC(=O)N3CCC(C)(O)CC3)nc12
inactive: max response (CRL-7250) 0.434% | max response (HEK293) -6.66% | max response (HaCat) 3.93% | outcome (KB-3-1) | max response (NIH3T3) -12%
